High-throughput results from PubChem.
The list is not random: actives were taken first. Their share in the collection is about 12%.
TDP1 inh: blocks human tyrosyl-DNA phosphodiesterase 1; 350,000 tested, 0.28% active; Q9NUW8; recombinant TDP1, AlphaScreen DNA substrate cleavage; Potency, µM (highest dose often 130 µM), for the others: at the highest dose activity change, negative = inhibition, most hits filed as inhibitors; note: % is set by controls: 0 for no effect and ±100 for the full control effect; nearly all actives have a fitted effect of over 40% in size
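Signal: AlphaScreen proximity between streptavidin donor and anti-FITC acceptor beads on intact substrate. Reaction: Tdp1 1 nM, substrate 15 nM final, 5 min RT after 15 min compound preincubation.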
BAZ2B block: BAZ2B (human) inhibition; AlphaScreen BAZ2B-H3K14Ac peptide displacement; Potency, µM (series often up to 114 µM), inactives show at the highest dose activity change, negative = inhibition, most hits filed as inhibitors; 360,000 tested, 4.4% active; note: % is set by controls: 0 for no effect and ±100 for the full control effect; nearly all actives have a fitted effect of over 60% in size
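BAZ2B 50 nM plus b-H3(5-23)K14Ac 50 nM, PBS pH 7.4/0.01% Tween-20, 30 min RT; compound added (max 110 uM), 30 min RT; streptavidin donor/Ni-chelate acceptor beads 10 ug/mL final, 20 min dark; AlphaScreen read.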
G9a inh: G9a (human) methyltransferase inhibition. Q96KQ7. Potency, µM (highest dose often 102 µM), for inactives: top-dose activity, negative = inhibition, usual class: inhibitors. G9a H3K9 monomethylation, AlphaScreen, 2 h. 350,000 tested, 8.8% active. AID 504332; note: % is set by controls: 0 for no effect and ±100 for the full control effect; nearly all actives have a fitted effect of over 75% in size
Target sequence (Q96KQ7 913-1193 limits assumed): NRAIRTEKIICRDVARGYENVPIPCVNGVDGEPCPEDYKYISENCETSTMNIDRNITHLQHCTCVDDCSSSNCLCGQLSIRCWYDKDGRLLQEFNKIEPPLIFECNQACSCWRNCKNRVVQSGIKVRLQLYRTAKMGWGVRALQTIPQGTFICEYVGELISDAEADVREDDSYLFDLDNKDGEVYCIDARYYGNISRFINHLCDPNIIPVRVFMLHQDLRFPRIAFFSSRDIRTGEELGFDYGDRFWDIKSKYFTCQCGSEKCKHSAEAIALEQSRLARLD
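Methyltransferase reactions run at room temperature for 2 h (20 nM enzyme, 500 nM biotin-H3K9 peptide, 20 uM SAM) after a 15 min compound preincubation; product detected by AlphaScreen beads and anti-H3K9me1 antibody.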
JMJD2A Tudor inh: blocks the human JMJD2A Tudor domain; O75164; AID 504339; Potency, µM (top dose mostly 114 µM), without a hit: top-dose activity change, negative = inhibition, usual class: inhibitors; 390,000 tested, 4.4% active; AlphaScreen JMJD2A-Tudor / H3K4me3 peptide binding; note: % is set by controls: 0 for no effect and ±100 for the full control effect; nearly all actives have a fitted effect of over 50% in size
HP1b chromo inh: blocks HP1-beta chromodomain binding to methylated histone tails | P83916 | AlphaScreen HP1-beta / biotin-H3K9me3 peptide binding | 390,000 tested, 0.56% active | Potency, µM (doses to about 114 µM), for the others: top-dose activity change, negative = inhibition, most hits filed as inhibitors; note: nearly all actives have a fitted effect of over 70% in size
Target sequence (P83916 whole entry, looked up): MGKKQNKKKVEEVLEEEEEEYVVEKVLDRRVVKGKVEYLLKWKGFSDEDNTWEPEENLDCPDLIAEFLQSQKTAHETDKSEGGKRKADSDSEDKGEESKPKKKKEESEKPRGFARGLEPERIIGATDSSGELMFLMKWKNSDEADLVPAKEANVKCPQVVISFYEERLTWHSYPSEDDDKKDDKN
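Compound inhibition of the preformed complex between 50 nM HP1-beta and 50 nM biotinylated H3K9me3 peptide was read by AlphaScreen. Buffer was PBS pH 7.4 with 0.01% Tween-20. Incubations ran 30 min at room temperature, with 10 ug/mL donor/acceptor beads.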
Sfp inh: Sfp phosphopantetheinyl transferase inhibition. Biochemical Sfp PPTase activity, qHTS. Q9F4F7. Potency, µM, for inactives: largest response in the series, negative = inhibition, most hits filed as inhibitors. AID 1490. 310,000 tested, 3.5% active;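 note: the enzyme is Sfp with the accession as filed and its product quenches rhodamine fluorescence; 0% = enzyme reaction without inhibitor and -100% = no enzyme wells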
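Sfp 15 nM + cpd, 15 min RT; start w/ rhodamine-CoA 5 uM, BHQ-2-YbbR 12.5 uM (final); 50 mM Hepes pH 7.6, 10 mM MgCl2, 0.01% NP-40, 0.01% BSA; read 525/598 nm at 0 and 30 min.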
An asterisk follows results filed as active; ? = inconclusive; nt = no result shown; ! = not active in a repeat; [ ] = another dose, or the depositor's remark. Calls come from the whole dose curve; as a rule, active = well fitted curve in the direction sought with a large enough effect; inconclusive = small, poorly fitted or top-dose-only effect, or another doubt; inactive = no such curve, though single readings can be large; an effect the other way counts as inactive or inconclusive. Potency is the fitted concentration of half-maximal effect.

SMILES	TDP1 inh	BAZ2B block	G9a inh	JMJD2A Tudor inh	HP1b chromo inh	Sfp inh
O=S(=O)(c1cccc(-c2cn3cccnc3n2)c1)N1CCOCC1	5%	-2%	35µM*	-6%	32%	-4%
CC(C)(C)OC(=O)Nc1ncnc2c1C(c1ccccc1)c1c(ccc3ccccc13)O2 (centres undefined)	nt	nt	nt	1%	nt	nt
O=C(N/N=C/c1cccc([N+](=O)[O-])c1)C1COc2ccccc2O1 (centres undefined)	3%	10%	-37%	0%[11.4 µM]	25%	-2%
Cc1cc(C)n2ncnc2n1	2%	?	50µM*	-3%	27%	0%
COc1cccc(-c2csc(N3CCN(C(=S)Nc4ccc(Cl)cc4)CC3)n2)c1	8%	26%	?	-24%	-6%	45µM*
CCOC(=O)C1CCN(C(c2cccc(F)c2)c2c(O)cc(C)n(Cc3ccco3)c2=O)CC1 (centres undefined)	8%	-23%	-37%[59 µM]	-30%	28%[57 µM]	nt
COc1cccc(O)c1CN1CCC(C(=O)Nc2ccc(-c3cccc(C)c3)cc2)CC1	6%	-36%	-8%	?	-10%	79µM*
O=C(O)CN1C(=O)/C(=C/C=C/c2ccccc2)SC1=S	0%	?	?	-35%	-12%	-43%
O=[N+]([O-])c1ccccc1S(=O)(=O)Nc1ccc(S(=O)(=O)Nc2nccs2)cc1	nt	-21%	45µM*	-24%	-14%	4%
Cc1cc2c(s1)c1cnn(Cc3cc(F)cc(F)c3F)c(=O)c1n2C	nt	nt	nt	-13%	nt	nt
C[n+]1nc(Nc2ccccc2)sc1-c1ccc(O)cc1	nt	-1%	?	-23%	49%	10%
Cn1ccnc1C1CCCCN1C(=O)c1cc(COc2ccc(F)cc2Cl)on1 (centres undefined)	5%	?	?	-31%	-5%	19%
Cc1ccc(S(=O)(=O)CC(=O)Nc2nc3ccccc3s2)cc1	6%	-2%	-12%	-6%	12%	10%
CCN(CC)S(=O)(=O)c1ccc(C(=O)NC(C)(C)C)cc1	3%	-14%	4%	-15%	3%	23%
CC(C)CC(=O)Nc1nnc(S(=O)(=O)N2c3ccccc3CC2C)s1 (centres undefined)	9%	?	-1%	?	38%	5%
COc1cc(/C=N/N2C(C)CCCC2C)cc(Br)c1O (centres undefined)	0%	nt	?	-31%	-16%	?
NC(=O)C1CCN(C2=C(NS(=O)(=O)c3ccc(Br)cc3)C(=O)c3ccccc3C2=O)CC1	nt	40µM*	nt	79µM*	?	-8%
CNc1ccc(N=Nc2cccc3ncccc23)cc1	nt	nt	nt	14µM*	40µM*	nt
Cc1ccc(C(=O)NNC(=O)CSc2n[nH]c(-c3cccnc3)n2)cc1	1%	?	?	-51%	-3%	-50%
CCOC(=O)N1CCC(Nc2c(-c3ccccc3)c(=O)c2=O)CC1	1%	-14%	56µM*	-18%	14%	18%
O=C(CN1CCN(c2ccc(O)cc2)CC1)NC(c1ccccc1)c1ccccc1	-2%	?	7.9µM*	50µM*	?	10µM*
O=c1c(-c2ccccc2)[n+]([O-])c2ccccc2n1O	7%	?	?	?	-5%	40µM*
O=C1CCCc2c1cc(C(=O)Nc1ccc(Br)cn1)c(=O)n2-c1ccccc1	7%	-4%	-38%[12.7 µM]	79µM*	23%	?
CC(=O)n1nc(-c2ccco2)nc1SCc1ccccc1	-3%	-29%	45µM*	-16%	10%	-15%
Nc1[nH]n(-c2ccccc2)c(=O)c1N=Nc1ccc2ncsc2c1	9%	?	nt	-21%[11.4 µM]	-29%	50µM*
SMILES	TDP1 inh	BAZ2B block	G9a inh	JMJD2A Tudor inh	HP1b chromo inh	Sfp inh
COc1ccc(Cl)cc1S(=O)(=O)Nc1cccc(-c2ccc(N3CCOCC3)nn2)c1	4%	-1%	5%[59 µM]	-10%	27%[57 µM]	nt
Fc1ccc(COc2ccccc2CNCc2ccncc2)cc1	3%	-26%	?	-8%	32%	-7%
CCCc1cc(=O)oc2c(CN3CCCC3)c(O)ccc12	-2%	4%	22%	5%	35%	3%
COc1ccc(NC(=O)c2c(NCc3cccs3)sc3c2CCCCC3)c(OC)c1	8%	?	8.9µM*	45µM*	?	nt
CCCCCn1c(-c2ccco2)nc2nc3ccccc3nc21	-5%	1%	-4%[59 µM]	5%	44%	?
CCOC(=O)C(CC)Sc1ccc2nnc(-c3ccc(F)cc3)n2n1 (centres undefined)	1%	nt	nt	1%[57.1 µM]	25%[57 µM]	nt
Cc1ccc(S(=O)(=O)/C(C#N)=C/c2c(N3CCN(C)CC3)nc3c(C)cccn3c2=O)cc1	8%	?	45µM*	?	-12%	-9%
COC(=O)C/C=C\[C@@H](C)[C@@H](/C=N\O[C@@H](C)CN1CCCCc2nc(C)c(C)cc21)NS(=O)(=O)c1ccc(C)cc1	2%[21 µM]	nt	nt	nt	nt	4%
CSc1nc2[nH]c(=O)n(O)c(=O)c2n1Cc1ccccc1	nt	nt	nt	3.2µM*	-15%	nt
COc1ccc(NS(=O)(=O)c2cccc(C(=O)N/N=C/c3ccc4c(c3)OCCO4)c2)cc1	-3%	-28%	4%[59 µM]	-19%	19%	16µM*
Cc1ccccc1C(=O)Nc1cccc(NC(=O)c2ccccc2[N+](=O)[O-])c1	nt	-24%	2%	-15%	31%	21%
CCc1ccc(NC(=O)CCc2nnc3n(C)c(=O)c4sccc4n23)cc1	1%	3%	9%[59 µM]	0%	33%	nt
CCCOc1ccc(C(=O)NC(=S)Nc2nc3ccc(C)cc3s2)cc1	1%	-4%[57.1 µM]	16%	nt	nt	22%
Cc1ccc(-n2c(=O)c3c4c(sc3n3c(=S)[nH]nc23)CCC4)cc1	2%	-18%	2.8µM*	25µM*	36%	-2%
CO[C@]1(NC(=O)C(C(=O)O)c2ccc(O)cc2)C(=O)N2C(C(=O)O)=C(CSc3nnnn3C)COC21 (some centres undefined)	-13%	nt	-22%[2.33 µM]	nt	nt	-16%
COc1ccccc1/C=C/c1nc(S(=O)(=O)c2ccccc2)c(NCCN(C)C)o1	5%	-18%	?	?	29%	-2%
CCN1C(=O)[C@H]2[C@@H](c3ccc(-c4ccc(F)cc4)c(OC)c3)N[C@@](C)(C(=O)OC)[C@H]2C1=O	nt	56µM*	?	?	26%	nt
CCN(CC)C(=O)N1CCN(C)CC1	6%[56.1 µM]	?	14µM*!	56µM*	-19%	-9%
